From article PMC7862700, “An all-to-all approach to the identification of sequence-specific readers for epigenetic DNA modifications on cytosine”

Assays:
Experiment in all cases: DAPPL (digital affinity profiling via proximity ligation, sequencing); 10 mM Tris-HCl pH 7.5, 50 mM NaCl, 1 mM DTT, 4% glycerol, room temperature, 30 min; GST-TFs on glutathione beads, 16-mer random dsDNA library, 0.1% formaldehyde crosslink after washing; high values mean tight binding
FEV = molecular target: T1, FEV (Homo sapiens, UniProt Q99581 1-238); conditions: protein: recombinant; tags: N-terminal GST; dsDNA, one strand shown
T1 sequence: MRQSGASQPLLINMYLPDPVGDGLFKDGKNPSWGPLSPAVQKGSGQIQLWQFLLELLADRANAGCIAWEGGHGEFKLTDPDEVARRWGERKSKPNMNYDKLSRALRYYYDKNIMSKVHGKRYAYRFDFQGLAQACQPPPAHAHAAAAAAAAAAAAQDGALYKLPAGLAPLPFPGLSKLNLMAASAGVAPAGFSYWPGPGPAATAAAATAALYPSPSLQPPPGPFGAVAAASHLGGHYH
In short: (§1)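 Binding signal is defined as a hexamer's read frequency for one factor over its frequency for the tag-only sample. To obtain reads, GST-fused human transcription factors were expressed in yeast, captured on glutathione beads, barcoded with DNA and pooled with that sample. Pools met 200 nmole of a 16-mer random double-stranded DNA library in Tris/NaCl/DTT/glycerol buffer for 30 min at room temperature before washing, 0.1% formaldehyde crosslinking, proximity ligation (BsaI/T4 ligase, 1 h, 37 °C), PCR and Illumina NextSeq500 sequencing.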

ETV5 = ETV5 (Homo sapiens, UniProt P41161 1-510); conditions: protein: recombinant; tags: N-terminal GST; dsDNA, one strand shown
In short: as §1

HSF1 = HSF1 (Homo sapiens, UniProt Q00613 1-529); conditions: protein: recombinant; tags: N-terminal GST; chain copies: 3; dsDNA, one strand shown
In short: as §1

SPIC = molecular target: T2, SPIC (Homo sapiens, UniProt Q8N5J4 1-248); conditions: protein: recombinant; tags: N-terminal GST; dsDNA, one strand shown
T2 sequence: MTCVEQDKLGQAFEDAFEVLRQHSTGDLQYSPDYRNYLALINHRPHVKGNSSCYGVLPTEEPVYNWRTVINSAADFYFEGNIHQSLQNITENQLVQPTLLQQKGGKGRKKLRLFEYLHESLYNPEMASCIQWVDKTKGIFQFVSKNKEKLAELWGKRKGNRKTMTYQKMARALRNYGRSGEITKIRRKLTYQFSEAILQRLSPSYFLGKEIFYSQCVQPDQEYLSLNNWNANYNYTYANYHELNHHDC
In short: as §1

ELF4 = ELF4 (Homo sapiens, UniProt Q99607 1-663); conditions: protein: recombinant; tags: N-terminal GST; dsDNA, one strand shown
In short: as §1

ELK4 = molecular target: T3, ELK4 (Homo sapiens, UniProt P28324-2 1-405); conditions: protein: recombinant; tags: N-terminal GST; dsDNA, one strand shown
T3 sequence: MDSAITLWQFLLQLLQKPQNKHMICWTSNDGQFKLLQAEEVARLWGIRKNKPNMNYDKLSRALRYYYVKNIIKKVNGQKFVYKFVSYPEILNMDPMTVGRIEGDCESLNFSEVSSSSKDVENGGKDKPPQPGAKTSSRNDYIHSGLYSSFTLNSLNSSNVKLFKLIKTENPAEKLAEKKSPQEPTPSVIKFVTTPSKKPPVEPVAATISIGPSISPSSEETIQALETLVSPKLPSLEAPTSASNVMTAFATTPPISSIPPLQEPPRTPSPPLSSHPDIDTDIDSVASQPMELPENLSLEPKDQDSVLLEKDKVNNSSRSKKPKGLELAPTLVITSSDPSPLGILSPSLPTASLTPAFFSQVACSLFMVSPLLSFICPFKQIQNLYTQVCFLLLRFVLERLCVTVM
In short: as §1

ETV2 = molecular target: T4, ETV2 (Homo sapiens, UniProt O00321 1-342); conditions: protein: recombinant; tags: N-terminal GST; dsDNA, one strand shown
T4 sequence: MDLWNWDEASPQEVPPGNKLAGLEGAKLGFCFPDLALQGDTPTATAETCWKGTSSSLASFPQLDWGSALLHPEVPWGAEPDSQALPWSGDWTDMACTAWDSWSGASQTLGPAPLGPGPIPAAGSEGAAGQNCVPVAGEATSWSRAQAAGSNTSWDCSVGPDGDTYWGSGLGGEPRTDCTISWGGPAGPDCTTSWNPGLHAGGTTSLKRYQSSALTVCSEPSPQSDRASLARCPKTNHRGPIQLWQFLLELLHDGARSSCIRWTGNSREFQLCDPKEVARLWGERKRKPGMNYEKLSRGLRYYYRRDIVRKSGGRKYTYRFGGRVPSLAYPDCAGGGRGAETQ
In short: as §1

ELF3 = molecular target: T5, ELF3 (Homo sapiens, UniProt P78545 1-371); conditions: protein: recombinant; tags: N-terminal GST; dsDNA, one strand shown
T5 sequence: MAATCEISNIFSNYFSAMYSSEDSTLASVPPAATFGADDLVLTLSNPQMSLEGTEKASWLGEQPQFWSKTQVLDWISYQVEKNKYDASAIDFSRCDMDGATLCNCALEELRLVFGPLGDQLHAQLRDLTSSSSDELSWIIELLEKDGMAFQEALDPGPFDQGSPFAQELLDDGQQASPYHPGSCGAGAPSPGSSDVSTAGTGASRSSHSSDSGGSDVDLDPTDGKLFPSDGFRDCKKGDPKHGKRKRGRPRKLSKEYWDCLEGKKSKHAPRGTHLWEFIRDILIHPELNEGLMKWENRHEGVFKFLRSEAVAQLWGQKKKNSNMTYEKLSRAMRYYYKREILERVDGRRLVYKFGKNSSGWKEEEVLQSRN
In short: as §1

CRX = CRX (Homo sapiens, UniProt O43186 1-299); conditions: protein: recombinant; tags: N-terminal GST; dsDNA, one strand shown
In short: as §1

ETV1 = ETV1 (Homo sapiens, UniProt P50549 1-477); conditions: protein: recombinant; tags: N-terminal GST; dsDNA, one strand shown
In short: as §1

ERF = molecular target: T6, ERF (Homo sapiens, UniProt P50548 1-548); conditions: protein: recombinant; tags: N-terminal GST; dsDNA, one strand shown
T6 sequence: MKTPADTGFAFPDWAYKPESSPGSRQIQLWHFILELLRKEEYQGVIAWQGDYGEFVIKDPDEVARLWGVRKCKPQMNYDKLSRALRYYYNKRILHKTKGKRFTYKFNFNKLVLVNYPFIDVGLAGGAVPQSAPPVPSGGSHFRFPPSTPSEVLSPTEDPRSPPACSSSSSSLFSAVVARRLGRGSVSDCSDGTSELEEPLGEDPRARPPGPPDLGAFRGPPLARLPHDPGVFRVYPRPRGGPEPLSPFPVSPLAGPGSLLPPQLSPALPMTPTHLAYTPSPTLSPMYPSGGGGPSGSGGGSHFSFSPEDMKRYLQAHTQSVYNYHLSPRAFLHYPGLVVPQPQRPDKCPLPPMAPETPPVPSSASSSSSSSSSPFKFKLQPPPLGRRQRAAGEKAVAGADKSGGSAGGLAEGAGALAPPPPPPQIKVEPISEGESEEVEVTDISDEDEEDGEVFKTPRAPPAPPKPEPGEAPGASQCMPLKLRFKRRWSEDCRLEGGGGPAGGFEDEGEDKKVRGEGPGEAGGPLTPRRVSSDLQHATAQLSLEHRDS
In short: as §1

ETV3L = molecular target: T7, ETV3L (Homo sapiens, UniProt Q6ZN32 1-361); conditions: protein: recombinant; tags: N-terminal GST; dsDNA, one strand shown
T7 sequence: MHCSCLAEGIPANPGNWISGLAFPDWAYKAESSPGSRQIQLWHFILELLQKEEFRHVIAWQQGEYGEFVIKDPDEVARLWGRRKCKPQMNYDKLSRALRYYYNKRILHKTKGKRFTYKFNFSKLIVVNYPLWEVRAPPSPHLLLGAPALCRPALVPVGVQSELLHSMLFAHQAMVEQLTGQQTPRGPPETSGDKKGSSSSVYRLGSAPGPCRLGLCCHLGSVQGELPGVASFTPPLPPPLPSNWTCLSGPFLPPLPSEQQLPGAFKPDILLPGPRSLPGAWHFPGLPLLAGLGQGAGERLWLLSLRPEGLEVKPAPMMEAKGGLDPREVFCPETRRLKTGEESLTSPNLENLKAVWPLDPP
In short: as §1

ETS2 = molecular target: T8, ETS2 (Homo sapiens, UniProt P15036 1-469); conditions: protein: recombinant; tags: N-terminal GST; dsDNA, one strand shown
T8 sequence: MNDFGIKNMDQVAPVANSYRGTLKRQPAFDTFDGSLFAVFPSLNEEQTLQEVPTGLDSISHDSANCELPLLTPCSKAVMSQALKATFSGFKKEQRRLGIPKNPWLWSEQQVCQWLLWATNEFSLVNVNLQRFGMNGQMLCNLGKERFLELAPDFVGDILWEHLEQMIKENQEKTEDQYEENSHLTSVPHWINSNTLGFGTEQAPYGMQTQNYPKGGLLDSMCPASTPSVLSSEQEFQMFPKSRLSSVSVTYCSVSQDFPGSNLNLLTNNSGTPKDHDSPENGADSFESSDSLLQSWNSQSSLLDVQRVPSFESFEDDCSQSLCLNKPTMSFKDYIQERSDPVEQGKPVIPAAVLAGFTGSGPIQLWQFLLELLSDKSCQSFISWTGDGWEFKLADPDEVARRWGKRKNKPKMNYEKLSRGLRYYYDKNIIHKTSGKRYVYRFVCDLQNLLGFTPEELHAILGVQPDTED
In short: as §1

SPDEF = molecular target: T9, SPDEF (Homo sapiens, UniProt O95238 1-335); conditions: protein: recombinant; tags: N-terminal GST; dsDNA, one strand shown
T9 sequence: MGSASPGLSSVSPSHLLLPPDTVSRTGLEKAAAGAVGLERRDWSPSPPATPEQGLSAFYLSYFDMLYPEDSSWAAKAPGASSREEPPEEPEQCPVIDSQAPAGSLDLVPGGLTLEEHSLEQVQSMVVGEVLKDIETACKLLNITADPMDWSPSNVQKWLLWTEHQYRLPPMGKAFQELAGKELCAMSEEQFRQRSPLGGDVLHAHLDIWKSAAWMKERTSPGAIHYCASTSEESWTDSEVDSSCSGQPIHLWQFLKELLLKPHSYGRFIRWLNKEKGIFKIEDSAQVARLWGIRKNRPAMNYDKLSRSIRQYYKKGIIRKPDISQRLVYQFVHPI
In short: as §1

ETV7 = molecular target: T10, ETV7 (Homo sapiens, UniProt Q9Y603 1-341); conditions: protein: recombinant; tags: N-terminal GST; dsDNA, one strand shown
T10 sequence: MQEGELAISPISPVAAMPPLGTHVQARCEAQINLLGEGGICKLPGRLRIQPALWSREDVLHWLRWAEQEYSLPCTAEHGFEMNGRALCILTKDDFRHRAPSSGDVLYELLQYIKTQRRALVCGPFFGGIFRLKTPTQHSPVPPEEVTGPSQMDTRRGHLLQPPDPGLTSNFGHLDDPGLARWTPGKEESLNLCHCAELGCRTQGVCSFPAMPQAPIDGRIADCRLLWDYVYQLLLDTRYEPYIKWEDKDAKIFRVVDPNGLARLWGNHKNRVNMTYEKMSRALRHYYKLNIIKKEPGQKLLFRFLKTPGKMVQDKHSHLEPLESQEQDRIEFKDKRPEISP
In short: as §1

ELF5 = molecular target: T11, ELF5 (Homo sapiens, UniProt Q9UKW6-2 1-255); conditions: protein: recombinant; tags: N-terminal GST; dsDNA, one strand shown
T11 sequence: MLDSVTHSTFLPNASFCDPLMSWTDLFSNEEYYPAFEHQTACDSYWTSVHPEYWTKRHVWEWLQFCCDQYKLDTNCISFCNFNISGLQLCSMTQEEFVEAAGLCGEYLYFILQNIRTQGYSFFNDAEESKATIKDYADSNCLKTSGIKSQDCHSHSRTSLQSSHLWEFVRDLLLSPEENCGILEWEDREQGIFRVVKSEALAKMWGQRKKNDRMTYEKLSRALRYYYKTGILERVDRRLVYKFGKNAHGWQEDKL
In short: as §1

ETV3 = molecular target: T12, ETV3 (Homo sapiens, UniProt P41162-2 1-143); conditions: protein: recombinant; tags: N-terminal GST; dsDNA, one strand shown
T12 sequence: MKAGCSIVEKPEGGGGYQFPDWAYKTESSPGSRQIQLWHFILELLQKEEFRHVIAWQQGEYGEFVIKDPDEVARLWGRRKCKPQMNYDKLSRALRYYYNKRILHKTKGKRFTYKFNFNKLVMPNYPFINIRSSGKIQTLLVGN
In short: as §1

ETV6 = ETV6 (Homo sapiens, UniProt P41212 1-452); conditions: protein: recombinant; tags: N-terminal GST; dsDNA, one strand shown
In short: as §1

Sequence of ETV1 (P50549 whole entry): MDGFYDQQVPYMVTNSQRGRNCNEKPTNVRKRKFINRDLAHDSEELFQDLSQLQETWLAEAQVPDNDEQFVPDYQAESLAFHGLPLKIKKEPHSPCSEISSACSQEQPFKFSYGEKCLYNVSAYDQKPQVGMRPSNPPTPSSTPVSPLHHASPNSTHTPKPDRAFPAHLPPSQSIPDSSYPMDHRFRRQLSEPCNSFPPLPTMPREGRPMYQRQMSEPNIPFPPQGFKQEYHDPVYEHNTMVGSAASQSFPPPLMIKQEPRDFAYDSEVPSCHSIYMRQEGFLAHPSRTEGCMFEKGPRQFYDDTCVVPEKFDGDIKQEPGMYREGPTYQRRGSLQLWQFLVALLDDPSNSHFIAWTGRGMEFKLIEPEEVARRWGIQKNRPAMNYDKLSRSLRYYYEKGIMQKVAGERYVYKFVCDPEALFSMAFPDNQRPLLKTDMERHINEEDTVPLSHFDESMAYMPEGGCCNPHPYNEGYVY
Sequence of ETV5 (P41161 whole entry): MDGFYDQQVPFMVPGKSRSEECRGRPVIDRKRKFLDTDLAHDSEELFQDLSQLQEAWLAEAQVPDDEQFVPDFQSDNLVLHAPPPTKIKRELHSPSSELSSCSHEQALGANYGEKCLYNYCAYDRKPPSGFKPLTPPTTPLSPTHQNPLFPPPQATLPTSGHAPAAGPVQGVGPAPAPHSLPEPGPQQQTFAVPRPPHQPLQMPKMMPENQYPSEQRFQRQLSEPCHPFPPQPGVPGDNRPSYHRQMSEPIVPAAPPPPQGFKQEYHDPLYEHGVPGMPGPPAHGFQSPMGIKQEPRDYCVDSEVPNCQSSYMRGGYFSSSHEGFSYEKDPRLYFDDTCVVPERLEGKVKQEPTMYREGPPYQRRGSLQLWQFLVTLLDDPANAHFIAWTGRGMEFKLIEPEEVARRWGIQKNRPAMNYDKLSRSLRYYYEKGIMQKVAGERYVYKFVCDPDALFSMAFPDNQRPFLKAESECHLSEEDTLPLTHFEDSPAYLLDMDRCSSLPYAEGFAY
Sequence of CRX (O43186 whole entry): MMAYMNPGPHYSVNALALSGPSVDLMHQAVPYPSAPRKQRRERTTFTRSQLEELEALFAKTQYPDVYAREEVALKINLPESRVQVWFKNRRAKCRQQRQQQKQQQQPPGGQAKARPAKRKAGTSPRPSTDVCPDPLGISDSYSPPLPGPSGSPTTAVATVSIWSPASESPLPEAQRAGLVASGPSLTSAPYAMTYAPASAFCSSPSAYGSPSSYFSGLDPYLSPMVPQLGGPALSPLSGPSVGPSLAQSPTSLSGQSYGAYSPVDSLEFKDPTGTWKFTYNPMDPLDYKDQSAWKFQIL
Sequence of ETV6 (P41212 whole entry): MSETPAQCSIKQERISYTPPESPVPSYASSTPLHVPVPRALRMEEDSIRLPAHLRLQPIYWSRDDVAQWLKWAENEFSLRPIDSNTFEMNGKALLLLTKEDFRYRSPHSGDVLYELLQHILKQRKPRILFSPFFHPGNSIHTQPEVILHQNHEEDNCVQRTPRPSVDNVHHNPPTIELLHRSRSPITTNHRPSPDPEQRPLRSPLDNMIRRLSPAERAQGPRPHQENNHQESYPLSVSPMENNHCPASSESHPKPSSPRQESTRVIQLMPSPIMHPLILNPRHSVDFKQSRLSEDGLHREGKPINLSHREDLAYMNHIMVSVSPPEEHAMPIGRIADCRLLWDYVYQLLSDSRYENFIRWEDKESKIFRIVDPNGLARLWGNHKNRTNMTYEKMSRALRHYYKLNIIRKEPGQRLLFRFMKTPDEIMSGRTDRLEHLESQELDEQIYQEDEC
Sequence of ELF4 (Q99607 whole entry): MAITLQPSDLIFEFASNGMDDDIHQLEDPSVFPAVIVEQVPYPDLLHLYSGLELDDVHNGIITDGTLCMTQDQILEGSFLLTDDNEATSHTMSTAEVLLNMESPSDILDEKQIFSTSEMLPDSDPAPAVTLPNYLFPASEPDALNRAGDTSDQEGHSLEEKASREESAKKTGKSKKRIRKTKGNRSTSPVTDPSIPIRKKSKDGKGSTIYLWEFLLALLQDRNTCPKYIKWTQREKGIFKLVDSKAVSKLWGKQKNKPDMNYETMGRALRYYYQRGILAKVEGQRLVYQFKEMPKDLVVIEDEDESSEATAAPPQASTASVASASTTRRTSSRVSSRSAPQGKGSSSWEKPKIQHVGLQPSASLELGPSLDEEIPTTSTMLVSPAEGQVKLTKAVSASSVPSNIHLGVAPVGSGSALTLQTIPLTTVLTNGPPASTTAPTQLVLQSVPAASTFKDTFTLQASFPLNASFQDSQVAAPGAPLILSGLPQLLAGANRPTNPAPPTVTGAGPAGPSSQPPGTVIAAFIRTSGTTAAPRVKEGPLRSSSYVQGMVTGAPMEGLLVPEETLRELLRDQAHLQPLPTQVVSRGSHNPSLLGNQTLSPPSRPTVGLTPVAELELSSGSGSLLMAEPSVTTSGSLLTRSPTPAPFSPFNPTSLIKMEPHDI
Sequence of HSF1 (Q00613 whole entry): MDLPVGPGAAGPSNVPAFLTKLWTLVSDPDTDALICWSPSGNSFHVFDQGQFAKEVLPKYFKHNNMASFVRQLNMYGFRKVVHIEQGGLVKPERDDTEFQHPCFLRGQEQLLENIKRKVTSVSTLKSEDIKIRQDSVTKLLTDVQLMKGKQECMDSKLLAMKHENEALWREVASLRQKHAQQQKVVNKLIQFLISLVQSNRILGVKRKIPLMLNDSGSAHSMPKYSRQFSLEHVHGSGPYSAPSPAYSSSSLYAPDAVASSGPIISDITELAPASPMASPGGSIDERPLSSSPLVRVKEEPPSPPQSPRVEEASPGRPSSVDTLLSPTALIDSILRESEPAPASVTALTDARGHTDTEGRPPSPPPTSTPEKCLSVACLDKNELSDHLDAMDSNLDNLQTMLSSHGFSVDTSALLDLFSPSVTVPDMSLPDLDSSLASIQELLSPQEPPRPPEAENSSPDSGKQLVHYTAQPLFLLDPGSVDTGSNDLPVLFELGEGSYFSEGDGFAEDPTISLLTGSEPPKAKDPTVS

Question: Which results are given for CTTTTT?
Answer: binding signal (FEV): 1.35 fold enrichment (6-mer frequency, TF over GST control); binding signal (ETV5): 1.28 fold enrichment (6-mer frequency, TF over GST control); binding signal (HSF1): 1.23 fold enrichment (6-mer frequency, TF over GST control); binding signal (SPIC): 1.34 fold enrichment (6-mer frequency, TF over GST control); binding signal (ELF4): 1.43 fold enrichment (6-mer frequency, TF over GST control); binding signal (ELK4): 1.24 fold enrichment (6-mer frequency, TF over GST control); binding signal (ETV2): 1.28 fold enrichment (6-mer frequency, TF over GST control); binding signal (ELF3): 1.58 fold enrichment (6-mer frequency, TF over GST control); binding signal (CRX): 1.25 fold enrichment (6-mer frequency, TF over GST control); binding signal (ETV1): 1.32 fold enrichment (6-mer frequency, TF over GST control); binding signal (ERF): 1.31 fold enrichment (6-mer frequency, TF over GST control); binding signal (ETV3L): 1.35 fold enrichment (6-mer frequency, TF over GST control); binding signal (ETS2): 1.31 fold enrichment (6-mer frequency, TF over GST control); binding signal (SPDEF): 1.32 fold enrichment (6-mer frequency, TF over GST control); binding signal (ETV7): 1.37 fold enrichment (6-mer frequency, TF over GST control); binding signal (ELF5): 1.31 fold enrichment (6-mer frequency, TF over GST control); binding signal (ETV3): 1.24 fold enrichment (6-mer frequency, TF over GST control); binding signal (ETV6): 1.3 fold enrichment (6-mer frequency, TF over GST control)
